From PubChem BioAssay
The source made the active and inactive calls. Unless noted, how the calls were made is not given here.

Legend:
[1] = HepG2 liver cancer cell viability effects, profiling panel, resazurin fluorescence, 24 h, PK04 Diversity Set (AID 1172); settings: higher = more signal; further: test concentration not given here
[2] = basal S. cerevisiae growth modulation, no modifier, primary screen, OD600, strain BY4716, 24 h, basal condition (AID 1173); settings: OD600, 24 h, higher = more signal, called active from +8 up or from −8 down
[3] = MM1S myeloma cell viability, profiling panel, resazurin fluorescence, basal, 24 h, PK04 Diversity Set (AID 1174); settings: higher = more signal, called active from +8 up or from −8 down;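 further: MM1S multiple myeloma cell line; test concentration not given here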
[4] = target: Dihydroorotate dehydrogenase (quinone), mitochondrial (Plasmodium falciparum (isolate 3D7)) (UniProt Q08210); assay: PfDHODH enzyme inhibitors, primary screen, biochemical, C-terminal His tag, absorbance 600 nm (AID 1175); settings: DCIP absorbance 600 nm, higher = more signal, called active from +8 up or from −8 down;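 further: recombinant parasite enzyme with a five histidine tag at its C terminus; test concentration not given here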
[5] = P. aeruginosa biofilm formation inhibitors, primary screen, strain PAO1, LB-PBS medium, absorbance 600 nm (AID 1176); further: test concentration not given here; settings: P. aeruginosa PAO1 growth/biofilm, A600, 12 h; higher = more signal
[6] = S. cerevisiae RM11-1a growth modifiers, primary screen, strain RM11-1a, OD600, basal, 24 h (AID 1177); settings: OD600, 24 h, higher = more signal, called active from +8 up or from −8 down;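 further: cultures grown under basal conditions with no added stressor; test concentration not given here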
[7] = E. coli acrAB mutant growth effects, primary screen, E. coli filamentation inducers, strain DRC39, OD650, 24 h (AID 1178); settings: higher = more signal, called active from +8 up or from −8 down;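 further: growth measured as culture turbidity by optical density at 650 nm; test concentration not given here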
[8] = E. coli acrAB mutant growth effects, primary screen, E. coli filamentation inducers, strain DRC39, OD650, 48 h (AID 1179);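 further: screen aims at cell division blockers that make cells filament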; settings: E. coli DRC39 delta-acrAB growth, higher = more signal, called active from +8 up or from −8 down
[9] = RPMI8226 myeloma cell viability, profiling panel, resazurin fluorescence, basal, 24 h, PK04 Diversity Set (AID 1180); settings: higher = more signal;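 further: RPMI8826 multiple myeloma cell line at 5000 cells per well; test concentration not given here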
[10] = target: E3 ubiquitin-protein ligase XIAP (Homo sapiens) (UniProt P98170); assay: XIAP binders, primary screen, biophysical, small-molecule microarray, fluorescence 635 nm (AID 1181); settings: small-molecule microarray binding, higher = more signal;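 further: score merges 667 nm emission and signal to noise over triplicate slides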
E3 ubiquitin-protein ligase XIAP (Homo sapiens), sequence (P98170 whole entry, looked up): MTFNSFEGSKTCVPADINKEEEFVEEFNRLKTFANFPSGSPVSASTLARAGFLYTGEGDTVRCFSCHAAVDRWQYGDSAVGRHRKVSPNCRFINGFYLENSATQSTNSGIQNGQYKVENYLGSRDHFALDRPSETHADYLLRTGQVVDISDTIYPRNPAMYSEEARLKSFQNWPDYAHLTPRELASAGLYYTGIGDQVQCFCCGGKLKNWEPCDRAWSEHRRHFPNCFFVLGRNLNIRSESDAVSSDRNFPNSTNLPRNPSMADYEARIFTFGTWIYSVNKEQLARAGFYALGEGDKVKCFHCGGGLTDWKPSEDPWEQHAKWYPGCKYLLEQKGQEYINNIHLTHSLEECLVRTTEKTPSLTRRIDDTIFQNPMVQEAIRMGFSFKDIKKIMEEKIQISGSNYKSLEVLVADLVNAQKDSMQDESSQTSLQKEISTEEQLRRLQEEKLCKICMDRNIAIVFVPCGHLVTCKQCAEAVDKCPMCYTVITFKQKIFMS

Dihydroorotate dehydrogenase (quinone), mitochondrial (Plasmodium falciparum (isolate 3D7)), sequence (Q08210 whole entry, looked up): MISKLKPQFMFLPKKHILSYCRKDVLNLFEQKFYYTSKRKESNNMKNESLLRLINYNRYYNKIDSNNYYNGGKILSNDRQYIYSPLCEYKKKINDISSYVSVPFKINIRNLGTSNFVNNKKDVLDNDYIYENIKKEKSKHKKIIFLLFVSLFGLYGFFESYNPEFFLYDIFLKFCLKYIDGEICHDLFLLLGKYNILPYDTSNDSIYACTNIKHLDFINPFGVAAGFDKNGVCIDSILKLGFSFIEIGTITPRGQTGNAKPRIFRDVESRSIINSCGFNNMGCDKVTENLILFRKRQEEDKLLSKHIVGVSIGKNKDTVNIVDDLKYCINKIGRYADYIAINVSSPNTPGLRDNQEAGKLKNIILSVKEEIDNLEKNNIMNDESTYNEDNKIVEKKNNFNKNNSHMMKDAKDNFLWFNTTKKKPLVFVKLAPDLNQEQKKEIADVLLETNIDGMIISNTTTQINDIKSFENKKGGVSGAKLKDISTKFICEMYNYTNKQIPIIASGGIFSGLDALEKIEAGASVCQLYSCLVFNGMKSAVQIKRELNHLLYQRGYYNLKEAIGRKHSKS

SMILES	z-score [1]	z-score [2]	z-score [3]	composite z-score [4]	z-score [5]	z-score [6]	z-score [7]	z-score [8]	z-score [9]	composite z-score [10]
CO[C@@H]1COC(=O)[C@H](C)NC(=O)[C@@H](C)COC(=O)CCC[C@H]1C	0.868	0.0728 (inactive)	-0.516 (inactive)	-0.926 (inactive)	-0.892 (inactive)	0.0233 (inactive)	0.277 (inactive)	-0.297 (inactive)	-0.0734	-0.153
C=CCNC(=O)[C@H]1[C@@H]2C(=O)O[C@@H](c3ccccc3)[C@@H](c3ccccc3)N2[C@@H](c2ccc(O)cc2)[C@]12C(=O)N(C(=O)OCCOC)c1ccc(C#CC3=CCCCC3)cc12	0.467	0.107 (inactive)	-0.61 (inactive)	-0.629 (inactive)	0.858 (inactive)	1.01 (inactive)	-0.925 (inactive)	-0.723 (inactive)	-0.205	0.22
O[C@@H](Cc1ccccc1)[C@H]1C2C=CCCC(c3ccccc3)=C2CN1Cc1cccc(Cl)c1 (stereo not given in full)	0.689	-3.75 (inactive)	-0.146 (inactive)	0.426 (inactive)	1.56 (inactive)	-0.53 (inactive)	3.04 (inactive)	1.85 (inactive)	-0.0337	0.25
CCCCCN1CC=CC23O[C@@H]4C=CCOC(=O)[C@@H]4[C@H]2C(=O)N(CCCCCCO)[C@@H]3C1=O (stereo not given in full)	0.547	0.428 (inactive)	0.806 (inactive)	-0.473 (inactive)	0.454 (inactive)	0.151 (inactive)	0.282 (inactive)	0.225 (inactive)	0.922	0.114
COc1ccc(CCNC(=O)[C@@H]2c3ccccc3C(=O)N(c3ccc(C)cn3)[C@H]2c2ccc(CO)cc2)cc1	0.594	-0.742 (inactive)	-0.806 (inactive)	-0.204 (inactive)	0.525 (inactive)	-0.195 (inactive)	0.0636 (inactive)	-0.113 (inactive)	1	-0.267
CC(=O)OC[C@H]1O[C@H](CC=NOC[C@@H](C)[C@H](OCc2ccccc2)C(C)C)C=C[C@@H]1OC(C)=O	0.643	0.904 (inactive)	-0.473 (inactive)	-0.298 (inactive)	0.0738 (inactive)	-0.0321 (inactive)	0.204 (inactive)	0.193 (inactive)	0.692	-0.0571
O=C1CCCC2OC12C(O)CCc1ccccc1 (stereo not given)	-1.06	-0.372 (inactive)	-0.397 (inactive)	-0.103 (inactive)	-0.127 (inactive)	0.142 (inactive)	0.637 (inactive)	0.489 (inactive)	0.145	-0.0238
O=C1[C@H]2[C@H]3[C@H](O)[C@H](O)CC(=NOC[C@@H](O)COCc4ccco4)[C@H]3CC[C@H]2C(=O)N1C1CCCCC1	0.0194	-0.563 (inactive)	-0.304 (inactive)	-2.13 (inactive)	0.188 (inactive)	-0.479 (inactive)	0.426 (inactive)	-0.0377 (inactive)	-0.263	0.116
O=C1[C@H]2[C@H]3[C@H](O)[C@H](O)CC(=NO[C@@H]4O[C@H](CO)[C@@H](O)[C@H](O)[C@H]4O)[C@H]3CC[C@H]2C(=O)N1Cc1ccccc1	0.835	-0.816 (inactive)	-0.183 (inactive)	-0.592 (inactive)	-0.0728 (inactive)	-1.1 (inactive)	-0.395 (inactive)	0.355 (inactive)	0.797	0.0153
COC(=O)[C@@H]1N=C(c2ccc(OCCCO)cc2)O[C@@H]1c1ccccc1N=[N+]=[N-]	1.92	-4.88 (inactive)	0.856 (inactive)	0.458 (inactive)	1.2 (inactive)	-0.82 (inactive)	2.09 (inactive)	0.995 (inactive)	0.0154	0.267
CC(C)(C)OC(=O)CC[C@]1(C(N)=O)COC(c2ccc(OCCCO)cc2)=N1	-0.722	0.0462 (inactive)	-1.43 (inactive)	0.0996 (inactive)	0.134 (inactive)	-0.788 (inactive)	-0.34 (inactive)	0.381 (inactive)	-0.751	0.276
CC1(C)OCC(C(O)C2=CCCCC2=O)CO1 (stereo not given)	-0.786	-0.124 (inactive)	0.665 (inactive)	0.523 (inactive)	1.49 (inactive)	0.205 (inactive)	-0.85 (inactive)	-2.63 (inactive)	0.297	-0.294
CC(C)c1ccc(NN2C(C(O)c3ccc4c(c3)OCO4)C=CC3C(=O)N(c4ccccc4)C(=O)C32)cc1 (stereo not given)	-1.13	-0.791 (inactive)	-0.165 (inactive)	-0.0797 (inactive)	1.08 (inactive)	0.266 (inactive)	-0.167 (inactive)	-0.563 (inactive)	-0.191	0.0641
